Screens from PubChem.
Hits are enriched below; roughly 8.6% of the tested compounds scored in any of these assays.
Marburg entry: blocks Marburg virus binding or cell entry; 6.5% of 18,000 active; Marburg virus pseudotype entry/binding inhibition, cell-based; Potency, µM (titrated, usually from 49.2 µM), most hits filed as inhibitors
Lassa entry: inhibitors of Lassa virus binding or entry into cells; Lassa virus pseudotyped entry inhibition, cell-based qHTS; Potency, µM (titrated, usually from 49.2 µM), usual class: inhibitors; 4.1% of 18,000 active; AID 720533
Of the large screens only hits and unclear results are named; the others gave an inactive call; ! = not confirmed by another sample. Calls come from the whole dose curve; tested in HEK293 cells.

C=C1C2CC[C@@]3(C)C(c4ccoc4)OC(=O)C[C@@]13OC1CC(OC(C)=O)C(C)(C)C(CC(=O)OC)[C@@]12C (stereo partly specified)	Marburg entry 13µM, Lassa entry inconclusive
CN1CCC(=C2c3ccccc3Sc3ccccc32)CC1	Marburg entry 4µM, Lassa entry inconclusive
C[C@@H]1CC[C@H]2[C@@H](C)C(=O)O[C@@H]3O[C@@]4(C)CC[C@@H]1[C@]32OO4	Marburg entry 1.8µM, Lassa entry 2.2µM
Cc1ccc(CN2[C@@H](CC(C)C)COc3c(Cl)cccc3S2(=O)=O)cc1	none
CCC=CC[C@@]1(C(=O)OC)C=C[C@@H](C)[C@H](c2ccccc2Br)N1C(=O)C(F)(F)F	none
COc1cc(SC)ccc1C(=O)N1CCC(Cc2ccccc2)CC1	Lassa entry 11µM
CN[C@@H](C)[C@H](O)c1ccccc1	none
CCC[C@H]1CN(c2ccc(Br)cc2)C(=O)[C@H]1CC(=O)Nc1ccccc1	Marburg entry inconclusive
COc1ccc2c(c[n+](C)c3c4cc5c(cc4ccc23)OCO5)c1OC	Marburg entry 4.5µM, Lassa entry 10µM
C[C@@H]1COc2cc(Br)ccc2S(=O)(=O)N1	none
COc1ccc(CN2CCCC(c3nc(C)ncc3-c3ccc(F)cc3)C2)c(OC)c1OC (stereo unspecified)	none
CS(=O)(=O)CCNCc1nc(-c2ccc3ncnc(Nc4ccc(F)c(Cl)c4)c3c2)cs1	Marburg entry inconclusive
CN1CC[C@@]2(c3cccc(O)c3)Cc3nc4ccccc4cc3C[C@H]2C1	Marburg entry 18µM
c1ccc(-c2csc(-c3nc4ccccc4[nH]3)n2)cc1	Lassa entry inconclusive
O=C1[C@@H]2CSCCS(=O)(=O)N2C(=O)N1c1cccc2ccccc12	none
Cc1ncc2c(c1CNC(=O)c1ccc3c(c1)OCO3)CCN(C(=O)c1cn3ccccc3n1)C2	Lassa entry inconclusive
C=C1C[C@H]2[C@@H]3C=C(C)C4=CC(=O)CC[C@]4(C)[C@H]3CC[C@]2(C)[C@@]1(OC(C)=O)C(C)=O	Marburg entry 13µM!, Lassa entry inconclusive
O=S1(=O)C=CCN1	none
OC1(c2cccnc2)CCN(Cc2ccc3c(c2)CN(Cc2ccc(Cl)cc2)CCO3)CC1	none
CC[C@@]12C=C(C=Cc3ccccc3)[C@](CC)(C1)[C@H](c1ccccc1)CC2=O	Marburg entry inconclusive
C#CCN1CC(=O)N(COC(=O)C2C(C=C(C)C)C2(C)C)C1=O (stereo unspecified)	none
Cc1ccc(C(=O)OC[C@H]2O[C@H](Cl)C[C@H]2OC(=O)c2ccc(C)cc2)cc1	none
CC=Cc1cc2ccccc2c2c(C(=O)OC)c(C(=O)OC)c(C(=O)OC)n12	Marburg entry inconclusive
CC[C@@H]1CN2CCc3cc(OC)c(OC)cc3[C@@H]2C[C@@H]1C[C@H]1NCCc2cc(OC)c(OC)cc21	Marburg entry inconclusive, Lassa entry 5.6e-05µM
N#Cc1ccc2c(c1)C[C@]1(c3ccsc3)OC3=C(C(=O)OC4(CCCCC4)C3)[C@H]2O1	Marburg entry inconclusive
O=C(C=Cc1ccccc1)Nc1cccc(C(=O)NC2CC2)c1	none
O=C(Nc1ccc(C(=O)N2CCCCC2)cc1)c1ccccc1	none
CN(C)CCCN1c2ccccc2Sc2ccc(Cl)cc21	Marburg entry 16µM, Lassa entry inconclusive
COc1ccc([C@@H]2Sc3ccccc3N(CCN(C)C)C(=O)[C@@H]2OC(C)=O)cc1	Marburg entry 28µM, Lassa entry 4.5µM
CCOc1ccc2c(-c3ccnc(Nc4cccc(C(F)(F)F)c4)n3)cnn2n1	Marburg entry 8.9µM (no result: Lassa entry)
C=CCN1c2ccccc2[C@]23CCC(=O)N(CC4CC4)C2=NC(C(=O)OC)=C(C(=O)OC)[C@H]13	none
CC12CCC3c4ccc(O)cc4CCC3C1CCC2O (stereo unspecified)	Lassa entry inconclusive
O=C(O)c1cccnc1Nc1cccc(C(F)(F)F)c1	none
CC[C@@H](C)[C@H]1O[C@]2(CC[C@@H]1C)C[C@@H]1C[C@H](C/C=C(/C)[C@H](O[C@@H]3C[C@H](OC)[C@H](O[C@@H]4C[C@H](OC)[C@@H](O)[C@H](C)O4)[C@H](C)O3)[C@@H](C)/C=C\C=C3CO[C@@H]4[C@H](O)C(C)=C[C@@H](C(=O)O1)[C@]34O)O2 (tested in a mixture with another compound)	Lassa entry inconclusive
CC(=O)C1CCC2C3CCC4=CC(=O)CC[C@@]4(C)C3CC[C@]12C (stereo partly specified)	Marburg entry 22µM
C=CCN1C(=O)[C@]2(OCCC=C[C@H]2C)c2c(Br)cccc21	none
COc1ccc(C(=O)Nc2ccccc2CCC2CCCCN2C)cc1 (stereo unspecified)	Marburg entry inconclusive
CC(C)CON=C1C[C@@H](O)[C@@H](O)[C@@H]2[C@H]3C(=O)N(C[C@@H]4CCCO4)C(=O)[C@@H]3CC[C@@H]12	none
COc1cc(OC)c2nc(-c3cc4c(c(OC)c3)OCCN(C(=O)CC3NC(=O)c5ccccc53)C4)cc(C)c2c1 (stereo unspecified)	none
O=C(OCC(O)CO)c1ccccc1Nc1ccnc2cc(Cl)ccc12 (stereo unspecified)	none
Cc1ccc(O)cc1Nc1ccnc2cc(-c3ccccn3)ccc12	Marburg entry 14µM, Lassa entry inconclusive
COc1cccc(C(=O)N(Cc2cc3ccc(C)cc3nc2N(C)C)C2CC2)c1OC	Marburg entry 4µM, Lassa entry 5µM
COC(=O)C[C@H]1c2ccccc2[C@@H]2C(=C[C@@H](C)[C@H]3C(=O)NC(=O)[C@H]32)N1C(=O)OC	none
COc1ccc(C(OCCN2CCC[C@H](C(=O)O)C2)(c2ccc(OC)cc2)c2ccc(OC)cc2)cc1	Lassa entry 4.5µM
CCCCCC(=O)N1C[C@@H](O)[C@H](n2cc(C3CC3)nn2)C[C@H]1c1ccccc1	none
Fc1ccc(Nc2nccc(-c3c(-c4ccc(C(F)(F)F)cc4)nn4ncccc34)n2)cc1F	none
COC(=O)[C@H]1O[C@@H](c2cc(OC)c(C)c(OC)c2O)[C@H](C)[C@@H](O)[C@@H]1C	none (no result: Lassa entry)
C(=C\c1nc(-c2ccccc2)oc1Nc1ccc2ccccc2c1)/c1ccccc1	none
COc1ccc2c(c1)[C@H](C=Cc1ccccc1)[C@@H]([C@H](O)CO)O2	none
COC(=O)C1=C(C)NC(C)=C(C(=O)OCCN(C)Cc2ccccc2)[C@H]1c1cccc([N+](=O)[O-])c1	Marburg entry inconclusive
COC(=O)[C@H]1CC=C[C@H]2CCN(Cc3ccc(Cl)c(Cl)c3)C(=O)[C@@H]12	none
CC(C)c1ccc(CN2CCC3(CCC(CNC(=O)c4ccn(C)n4)O3)CC2)cc1 (stereo unspecified)	Marburg entry inconclusive
COc1ccc(CN2CCOc3c(cc(-c4ccc(OC)nn4)cc3OC)C2)c(O)c1	none
c1cnc2cc3c(cc2n1)[C@@H]1CNC[C@H]3C1	none
CCN(CC)CCNC(C(=O)OCCC(C)C)c1ccccc1 (stereo unspecified)	Marburg entry inconclusive
O=C(OCc1cn([C@H]2C[C@H](c3ccc(Cl)cc3)N(C(=O)C3CCCCC3)C[C@H]2O)nn1)c1ccccc1	Marburg entry inconclusive
COc1ccccc1CNc1ncncc1-c1ccc(N(C)C)cc1	none
O=C(OC[C@H]1O[C@@H](OC(=O)c2cc(O)c(O)c(OC(=O)c3cc(O)c(O)c(O)c3)c2)[C@H](OC(=O)c2cc(O)c(O)c(OC(=O)c3cc(O)c(O)c(O)c3)c2)[C@@H](OC(=O)c2cc(O)c(O)c(OC(=O)c3cc(O)c(O)c(O)c3)c2)[C@@H]1OC(=O)c1cc(O)c(O)c(OC(=O)c2cc(O)c(O)c(O)c2)c1)c1cc(O)c(O)c(OC(=O)c2cc(O)c(O)c(O)c2)c1	Marburg entry 0.35µM, Lassa entry 10µM
c1ccc(CCc2nc(-c3ccccc3)oc2NC2CCCCC2)cc1	none
CN(CCc1ccc(Cl)c(Cl)c1)CCN1CCCCCC1	Marburg entry 10µM, Lassa entry inconclusive
